# Source: PubChem BioAssay (NCI)
# The panel holds about 83,000 compounds, 20% with a hit somewhere; the sample as a whole holds those more often.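 Single-dose data. Exposure time 48 hours. Values below 10 considered active.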 The source made the active and inactive calls.
# System: SN12C renal
# Assay: NCI-60 one-dose screen, 48 h (100 = growth as untreated, 0 = no growth, -100 = all killed)
# Conditions: 10 µM unless noted
row,SMILES,growth
1,CCCCCN1C=C/C(=C\C(=O)N(C)c2ccc(Oc3ccccc3)cc2)c2ccccc21,87.5% (inactive)
2,O=C1Nc2cc(-c3ccc(NC(=O)C4CC4)cc3)ccc2/C1=C/c1ccc[nH]1,97.8% (inactive)
3,COc1cc2nc(-c3ccc(Cl)cc3)cc(OCCCN3CCCC3)c2cc1OC,37.9% (inactive)
4,CCCOC(=O)N[C@H]1CCc2c(Cl)c(OC)c(OC)c(OC)c2-c2ccc(SC)c(=O)cc21,20.5% (inactive)
5,CCCCCCOc1ccc(/C=N/Nc2cc(C)nc3ccc(Cl)cc23)cc1,-84.6% (active)
6,Nc1c(C(=O)Nc2cccc3cnccc23)sc2nc3c(cc12)CN(Cc1ccccc1)CC3,97.5% (inactive)
7,CCCCOc1ccc(/C(C)=N/Nc2cc(C)nc3ccc(Br)cc23)cc1,82.5% (inactive)
8,Cc1cnc(C(=O)Nc2nc3ccc(S(=O)(=O)Nc4ccc(C(C)(C)C)cc4)cc3[nH]2)cn1,43.7% (inactive)
9,CCN1CCN(CCNc2nccc(-c3c(-c4cccc(OC)c4)nc4occn34)n2)S1(=O)=O,95.6% (inactive)
10,CCCCOc1ccc(/C=N/Nc2cc(C)nc3ccc(Br)cc23)cc1,-78.4% (active)
11,O=c1[nH]nc(-c2ccccc2)c2sc3ncc(-c4ccc(Br)cc4)n3c12,46.1% (inactive)
12,O=C(Nc1ccc(NC(=O)c2cc(=O)[nH]c3ccccc23)cc1)Nc1cccc(Cl)c1,88.8% (inactive)
13,N#Cc1cc(-c2nc3ccccc3s2)c(=O)n(NS(=O)(=O)c2ccccc2)c1N,99.9% (inactive)
14,Oc1ccc(C(c2ccc(O)cc2)c2ccc(Br)cn2)cc1,1.64% (active)
15,CCOC(=O)[C@@H]1CCCN(S(=O)(=O)c2ccc(S(=O)(=O)N(CC)CC)c(F)c2)C1,85.4% (inactive)
16,N#Cc1cccc(-c2ccc3c(c2)NC(=O)/C3=C\c2ccc[nH]2)c1,87.6% (inactive)
17,O=[N+]([O-])c1cc(Br)c2cccc3c2c1CC3,101% (inactive)
18,NS(=O)(=O)c1ccc(Cn2c(SCC(=O)N/N=C/c3ccccc3O)nc3ccccc3c2=O)cc1,56.2% (inactive)
19,CCNC(=O)Oc1ccc(/C(=C(\C)c2ccccc2)c2ccc(OCCN(CC)CC)cc2)cc1,82.1% (inactive)

row,SMILES,growth
1,COc1ccc(C(=O)/C=C/c2cc3ccccc3n3nnnc23)cc1,102% (inactive)
2,O=C(N/N=C/c1ccc(Oc2ccccc2)cc1)c1cnn2c1NC(c1ccccc1)C2 (stereo not drawn),71.8% (inactive)
3,NC1=NN=C(N)C1=Cc1cc2ccccc2n2nnnc12,97.9% (inactive)
4,CCSCC1CC(O)(c2ccccc2)CC(c2ccc(F)cc2)O1 (stereo not drawn),-68.9% (active)
5,Cc1cccc(NC(=O)Nc2ccc(-n3cnc4cc(-c5ccc(O)cc5)ccc43)cc2)c1,23% (inactive)
6,COc1ccc(/C=C(\C#N)n2nc3cccc(F)c3n2)cc1,104% (inactive)
7,Nc1n[nH]c2cccc(C#Cc3cccc(C(=O)Nc4cccc(C(F)(F)F)c4)c3)c12,67.3% (inactive)
8,O=C(Nc1ccccc1C(=O)N/N=C(\c1ccccc1)c1ccccn1)c1ccc(F)cc1,26.6% (inactive)
9,C=C1C(=O)O[C@H]2[C@H]1CC/C(C(=O)NCCCCCNC(=O)/C1=C/CC[C@@]3(C)O[C@H]3[C@H]3OC(=O)C(=C)[C@@H]3CC1)=C\CC[C@@]1(C)O[C@@H]21,109% (inactive)
10,N#Cc1c(NCc2ccccc2I)sc2c1CCCCC2,96.9% (inactive)
11,C=C1C(=O)O[C@H]2[C@H]1CC/C(COC(=O)NCC(C)c1ccc(CC(C)C)cc1)=C\CC[C@@]1(C)O[C@@H]21 (stereo partly drawn),-57% (active)
12,Cc1cc(C(=O)/C=C/c2ccc[nH]2)ccc1-n1ccc(C(F)(F)F)n1,63.4% (inactive)
13,C=C1C(=O)O[C@H]2[C@H]1CC/C(CNC(=O)/C=C/c1cccc(OC)c1)=C\CC[C@@]1(C)O[C@@H]21,6.02% (active)
14,COc1cc(/C=N/NC(=O)c2cnn3c2NC(c2ccccc2)C3)ccc1Oc1ccccc1 (stereo not drawn),63.8% (inactive)
15,COc1cc(C2=C(c3cn(C)c4ccccc34)COC2=O)cc(OC)c1OC,25% (inactive)
16,COc1cc(/C=C\C(=O)O)ccc1OCc1ccccc1,95% (inactive)
17,COc1cc2c(=O)n(CCN)c3c4cc5c(cc4ccc3c2cc1OC)OCO5,-69.3% (active)
18,CCCCCN1C=C/C(=C\C(=O)N(C)c2ccc(OC(F)(F)F)cc2)c2ccccc21,96% (inactive)
19,CN(C)CC(O)c1ccc(/C=C/c2ccc(Cl)cc2)cc1 (stereo not drawn),-12.3% (active)
